# TRHR ag: qHTS for Small Molecule Agonists and Allosteric Enhancers of Human TRH Receptor: Primary Screen for Agonists; Thyrotropin-releasing hormone receptor (Homo sapiens), P34981; TRHR cells, calcium flux fluo-8, FDSS agonist mode; activation, % at 2 µM; 360,000 tested, 0.18% active; note: 0% is about no effect
#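 Steps: seed TRHR cells overnight; add fluo-8 no-wash Ca dye, RT 30 min–1.5 h; record 10 s baseline; pin-transfer compounds; monitor fluorescence 1 cycle/s for the agonist window. Calcium increases flag candidate agonists.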
# D1 ag: Allosteric Agonists of the Human D1 Dopamine Receptor: qHTS; activation, % at 2 µM; HEK293 T-REx D1 cells, calcium flux, agonist mode; D(1A) dopamine receptor (Homo sapiens), P21728; 360,000 tested, 1% active; note: 0% is about no effect
# Target sequence (P21728 whole entry, looked up): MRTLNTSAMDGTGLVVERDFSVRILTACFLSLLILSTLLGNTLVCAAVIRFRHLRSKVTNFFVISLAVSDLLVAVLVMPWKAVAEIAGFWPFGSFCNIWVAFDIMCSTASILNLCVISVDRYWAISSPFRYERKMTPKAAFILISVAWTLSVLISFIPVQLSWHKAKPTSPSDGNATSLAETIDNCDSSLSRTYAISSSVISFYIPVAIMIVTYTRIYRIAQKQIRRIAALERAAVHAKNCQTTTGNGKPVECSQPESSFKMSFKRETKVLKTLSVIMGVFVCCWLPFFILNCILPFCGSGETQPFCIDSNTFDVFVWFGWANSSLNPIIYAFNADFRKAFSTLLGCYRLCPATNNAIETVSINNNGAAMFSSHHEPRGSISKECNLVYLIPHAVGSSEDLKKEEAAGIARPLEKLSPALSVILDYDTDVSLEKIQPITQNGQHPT
#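 Inducible HEK293 T-REx D1 cells, force-coupled to calcium signalling, were plated at 4000 cells/well with tetracycline and held overnight at 30 C. After no-wash calcium dye loading, compound-evoked calcium rise over 180 s flagged agonists.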
# D1 PAM: Potentiators of Human D1 Dopamine Receptor: qHTS | D(1A) dopamine receptor (Homo sapiens), P21728 | HEK293 TREx D1 cells, calcium flux, dopamine EC20 potentiation | potentiation, % at 10 µM | 360,000 tested, 0.036% active | AID 504651, 2011; in the data active = potentiation above about 30%; note: 0% is about no effect
# D1 antagonist: Antagonist of Human D 1 Dopamine Receptor: qHTS; D(1A) dopamine receptor (Homo sapiens), P21728; HEK293 TREx D1 cells, calcium flux, dopamine EC80; active compounds read low; activity change, negative = inhibition, % at 10 µM; 360,000 tested, 3.2% active; AID 504652, 2011; in the data active = activity change below about -30%; note: % is set by controls: 0 for no effect and ±100 for the full control effect
#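 Tetracycline-induced HEK293 T-REx cells with force-coupled D1 receptor were loaded with a no-wash calcium dye. Compound was added after a 10 s baseline and read kinetically for 180 s; EC80 dopamine was then added and calcium flux followed another 180 s.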
# TRHR enhancer: qHTS for Small Molecule Agonists and Allosteric Enhancers of Human TRH Receptor: Primary Screen for Enhancers; 360,000 tested, 0.66% active; enhancement, % at 2 µM; TRHR cells, fluo-8 calcium fluorescence, EC20 TRH enhancement; Thyrotropin-releasing hormone receptor (Homo sapiens), P34981; in the data active = enhancement above about 30%; note: 0% is about no effect
#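 Enhancer read-out: after compound pinning and an initial kinetic agonist-mode read, an EC20 of TRH (10 nM final) was injected and fluo-8 calcium signal (Ex 480/Em 530) followed at 1 s/cycle for 100 cycles in TRHR-expressing cells.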
# Starred values were filed as active, the others as inactive; . = not tested or not shown; ! = not active in a repeat. In the library only some 4.7% were active in any assay of this set; here they are far more common. Cut-off read from the data, not from the text of the source, unless noted: active = activation above about 30%; inactive = the rest.
SMILES,TRHR ag,D1 ag,D1 PAM,D1 antagonist,TRHR enhancer
Cc1cc(C)cc(-n2c(C)cc(C(=O)CSc3nnnn3C)c2C)c1,-1,41*,-6,-11,-13
COc1ccc(NC(=O)c2oc3ccccc3c2NC(=O)c2cc(=O)c3ccccc3o2)cc1,0,1,-2,-4,-4
COC(=O)c1ccc(NC(=O)CSc2ncc3c(n2)-c2cc(Cl)ccc2N(Cc2ccccc2)S3(=O)=O)cc1,1,1,5,-1,-12
Cc1cc(/C=N/NC(=O)c2cccs2)c(C)n1-c1ccccc1,0,1,-3,-39*,-3
Cc1ccc(C(=O)Nc2nc3nc(C)cc(=O)n3[nH]2)cc1,0,0,0,0,0
O=C(Nc1nc2c(s1)CCCC2)c1ccc(N2C(=O)CCC2=O)cc1,0,3,-7,-71*,25
O=[N+]([O-])c1cccc(S(=O)(=O)N2CCCCC2)c1,0,1,-3,41,3
COc1ccc(-n2c(=O)c3c4c(sc3n(Cc3ccccc3)c2=O)CCC4)c(OC)c1,0,4,1,-13,0
Cc1ccc(C)c(NC(=O)Cn2cc(C(=O)C3CCCCC3)c3ccccc32)c1,2,3,2,-21,5
O=C(CCc1nnc2ccc(NCc3ccc(F)cc3)nn12)NC1CCCC1,1,3,-9,-16,-3
CCOC(=O)c1ccc(NC(=O)Nc2cccc(C)n2)cc1,2,2,-2,7,-2
O=C(CSc1ccc(-c2ccccn2)nn1)NCc1ccc(Cl)cc1,-1,-3,-1,2,32*
CCCC(=O)Nc1ccc2nn(-c3ccc(CC)cc3)nc2c1,1,3,1,20,-1
O=c1cc(N2CCN(c3ccc(F)cc3)CC2)[nH]c(=O)n1-c1ccc(Br)cc1,0,1,-1,-40*,-1
Cc1ccc(C(=O)NCCCN2CCOCC2)cc1S(=O)(=O)N1CCCCC1,0,3,-6,2,0
COc1ccc(C2N3CC4(C)CN2CC(C)(C3)C4)cc1OC (stereo not drawn),0,2,4,-36*,6
CC(C)(C)NC(=O)CSc1nc(-c2ccc(F)cc2)cs1,-2,2,0,3,-2
COc1ccc(C)cc1NC(=O)CN(c1ccc(F)cc1)S(C)(=O)=O,-1,-1,1,2,10
CC(SCc1cc(=O)n2c([nH]c3ccccc32)c1C#N)C(=O)O (stereo not drawn),2,3,-4,-32*,2
Cn1cccc1/C=N/n1c(-c2ccco2)n[nH]c1=S,0,-1,-5,19,2
O=C(C1CCN(CC2CC=CCC2)CC1)N(CCc1ccccc1)Cc1ccccc1 (stereo not drawn),1,3,-3,4,-6
CC/C(=C(\c1ccccc1)c1ccc(OCCN(C)C)cc1)c1ccccc1,-1,87*!,-5,32,-2
CC(=O)c1ccc(Nc2cc(C)nc3c(C)cccc23)cc1,1,10,-3,-31*,-19
O=c1oc2ccc3ccccc3c2cc1-c1nnc(Nc2ccccc2F)s1,3,8,-1,-9,5
COc1ccc(C)cc1-n1c(-c2ccncc2)n[nH]c1=S,0,1,-4,-32*,4
SMILES,TRHR ag,D1 ag,D1 PAM,D1 antagonist,TRHR enhancer
Cc1csc2nc(COC(=O)c3cccc(NC(=O)COc4ccccc4Cl)c3)cc(=O)n12,0,0,-1,-2,4
CC(C)C[C@H](NC(=O)OC(C)(C)C)c1nnc(SCc2cccc(F)c2)o1,0,31*,6,-13,4
Cc1ccc(S(=O)(=O)Nc2cc3c(cc2C)n(C)c(=O)c(=O)n3C)cc1,0,2,-6,-1,0
CCN1CCc2c(sc(NC(=O)CSc3ccccc3)c2-c2nc3ccccc3s2)C1,147*,403*,-5,-24,-20
O=C(Nc1ccc(S(=O)(=O)NCc2ccco2)cc1)c1ccc(F)cc1,0,3,-8,-35*,-5
CNCCOCC(O)CSc1ccccc1 (stereo not drawn),0,2,-4,-16,-1
O=C(Nc1cccc([N+](=O)[O-])c1)Nc1ccc2c(c1)OCCO2,1,18,-7,-40*,16
CCCS(=O)(=O)c1nc(S(=O)(=O)c2ccc(C)cc2)c(NCCCOC(C)C)s1,-1,36*,-2,-41*,6
CSc1nc(SCC(N)=O)c2c3c(sc2n1)CN(C)CC3,1,1,-2,6,-1
O=C(N/N=C1/CCSC1)c1cc(Br)ccc1O,1,14,-9,-40*,2
COc1ccccc1NC(=O)Cn1c(=O)n(Cc2ccc3c(c2)OCO3)c(=O)c2oc3ccccc3c21,0,1,0,-8,2
COc1ccc(CCn2c(=O)c3cccnc3n(CC(=O)Nc3ccc(C)cc3C)c2=O)cc1OC,0,0,-3,3,-6
O=C(COCc1cc(-c2cccs2)on1)Nc1cccc(Cl)c1Cl,1,6,0,14,2
CC(C)C[C@H](NC(=O)c1[nH]cnc1C(=O)N[C@H](C)c1ccccc1)C(=O)OC(C)(C)C,1,5,-4,26,-2
S=C1N(c2ccccc2)C(c2ccc(Br)cc2)N2CCCN12 (stereo not drawn),-1,4,-6,0,-1
CCC(C)NC(=O)CN1C(=O)c2cccnc2Sc2ccccc21 (stereo not drawn),0,1,-5,6,1
CSCC[C@H](NC(=O)OC(C)(C)C)c1nnc(SCc2cccc(F)c2)o1,1,3,-4,-28,3
CCCCNC(=S)NC(=O)c1ccccc1Br,-1,1,-4,-33*,2
CCc1ccccc1-n1nnnc1SCC(=O)Nc1ccc(N2CCN(C)CC2)cc1,0,3,-6,-60*,-2
COc1ccccc1NC(=O)C1CCN(S(=O)(=O)c2ccc3c(c2)NC(=O)C(C)S3)CC1 (stereo not drawn),1,13,-1,-30*,-1
CCCc1c(C)nc(N2CCN(c3ccc(F)cc3)CC2)[nH]c1=O,0,13,-1,-30*,-4

# Assay outcomes from PubChem.
